# How the values were obtained:
# Test in all cases: DAPPL (digital affinity profiling via proximity ligation, sequencing); 10 mM Tris-HCl pH 7.5, 50 mM NaCl, 1 mM DTT, 4% glycerol, room temperature, 30 min; GST-TFs on glutathione beads, 16-mer random dsDNA library, 0.1% formaldehyde crosslink after washing; high values mean tight binding
# Details in all cases: protein: recombinant; tags: N-terminal GST; dsDNA, one strand shown
# ERF = target: T1, ERF (Homo sapiens, UniProt P50548 1-548)
# T1 sequence: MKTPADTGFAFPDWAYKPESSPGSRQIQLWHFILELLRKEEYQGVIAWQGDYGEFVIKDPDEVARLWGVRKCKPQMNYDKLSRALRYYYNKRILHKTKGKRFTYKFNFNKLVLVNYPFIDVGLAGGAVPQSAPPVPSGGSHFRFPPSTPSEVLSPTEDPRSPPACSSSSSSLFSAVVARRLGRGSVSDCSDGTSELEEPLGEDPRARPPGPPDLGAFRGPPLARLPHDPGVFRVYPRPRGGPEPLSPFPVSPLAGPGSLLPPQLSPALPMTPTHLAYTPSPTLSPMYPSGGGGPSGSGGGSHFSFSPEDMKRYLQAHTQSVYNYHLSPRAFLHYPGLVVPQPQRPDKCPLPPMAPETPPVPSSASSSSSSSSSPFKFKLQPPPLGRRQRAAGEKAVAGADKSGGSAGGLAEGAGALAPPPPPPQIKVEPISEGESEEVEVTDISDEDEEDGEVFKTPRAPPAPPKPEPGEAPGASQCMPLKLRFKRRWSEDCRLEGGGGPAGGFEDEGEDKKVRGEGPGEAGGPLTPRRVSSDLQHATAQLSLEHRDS
# In short: (§1)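 After expression in yeast as GST fusions, human transcription factors were bound to glutathione beads, DNA-barcoded and mixed with a tag-only sample. The pools were incubated with 200 nmole of a 16-mer random double-stranded DNA library in Tris/NaCl/DTT/glycerol buffer (30 min, room temperature), washed and crosslinked with 0.1% formaldehyde. Proximity ligation with BsaI/T4 ligase ran for 1 h at 37 °C, before PCR amplification and sequencing on an Illumina NextSeq500. Binding signal is a hexamer's read frequency for a factor divided by its frequency for the tag-only sample.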
# ETV3L = target: T2, ETV3L (Homo sapiens, UniProt Q6ZN32 1-361)
# T2 sequence: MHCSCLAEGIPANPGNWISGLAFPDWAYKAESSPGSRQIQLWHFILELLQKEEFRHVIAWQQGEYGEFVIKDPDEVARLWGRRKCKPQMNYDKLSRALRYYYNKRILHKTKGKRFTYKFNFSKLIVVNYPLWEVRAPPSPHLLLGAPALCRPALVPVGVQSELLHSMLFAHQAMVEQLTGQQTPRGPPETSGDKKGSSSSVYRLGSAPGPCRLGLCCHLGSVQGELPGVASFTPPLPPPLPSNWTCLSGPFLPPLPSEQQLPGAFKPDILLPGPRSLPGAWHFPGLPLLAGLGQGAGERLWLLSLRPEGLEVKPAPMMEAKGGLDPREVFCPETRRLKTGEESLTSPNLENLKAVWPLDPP
# In short: as §1
# ETS2 = target: T3, ETS2 (Homo sapiens, UniProt P15036 1-469)
# T3 sequence: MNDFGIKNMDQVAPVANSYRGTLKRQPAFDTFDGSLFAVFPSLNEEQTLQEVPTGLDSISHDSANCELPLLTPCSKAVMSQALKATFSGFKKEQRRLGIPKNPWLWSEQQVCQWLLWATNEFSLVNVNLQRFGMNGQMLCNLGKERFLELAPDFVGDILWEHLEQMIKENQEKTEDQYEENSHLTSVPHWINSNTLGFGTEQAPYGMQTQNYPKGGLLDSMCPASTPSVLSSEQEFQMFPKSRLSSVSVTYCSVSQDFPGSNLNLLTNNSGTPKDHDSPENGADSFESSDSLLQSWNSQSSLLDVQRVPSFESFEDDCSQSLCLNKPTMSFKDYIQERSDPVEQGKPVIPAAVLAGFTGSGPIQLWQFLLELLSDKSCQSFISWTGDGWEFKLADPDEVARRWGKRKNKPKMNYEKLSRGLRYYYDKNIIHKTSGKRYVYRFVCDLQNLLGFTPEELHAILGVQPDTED
# In short: as §1
# SPDEF = target: T4, SPDEF (Homo sapiens, UniProt O95238 1-335)
# T4 sequence: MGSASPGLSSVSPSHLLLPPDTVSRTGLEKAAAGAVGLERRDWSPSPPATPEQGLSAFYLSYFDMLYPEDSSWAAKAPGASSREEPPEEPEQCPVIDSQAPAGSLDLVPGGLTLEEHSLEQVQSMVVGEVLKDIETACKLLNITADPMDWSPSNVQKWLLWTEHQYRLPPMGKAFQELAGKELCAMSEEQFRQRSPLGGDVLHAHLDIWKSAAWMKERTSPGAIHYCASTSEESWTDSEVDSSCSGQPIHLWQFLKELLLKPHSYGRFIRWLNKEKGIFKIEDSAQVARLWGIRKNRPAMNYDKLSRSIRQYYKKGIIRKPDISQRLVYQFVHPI
# In short: as §1
# ETV7 = target: T5, ETV7 (Homo sapiens, UniProt Q9Y603 1-341)
# T5 sequence: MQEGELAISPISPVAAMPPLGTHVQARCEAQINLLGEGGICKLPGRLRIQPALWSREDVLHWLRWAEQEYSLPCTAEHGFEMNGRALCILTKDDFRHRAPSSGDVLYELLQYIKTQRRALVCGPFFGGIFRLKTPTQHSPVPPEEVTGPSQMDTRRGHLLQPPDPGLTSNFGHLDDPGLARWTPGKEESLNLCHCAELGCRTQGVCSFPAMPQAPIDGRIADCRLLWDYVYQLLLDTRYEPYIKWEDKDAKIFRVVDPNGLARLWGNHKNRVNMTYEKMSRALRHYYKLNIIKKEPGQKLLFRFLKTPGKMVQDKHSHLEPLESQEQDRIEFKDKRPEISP
# In short: as §1
# ELF5 = target: T6, ELF5 (Homo sapiens, UniProt Q9UKW6-2 1-255)
# T6 sequence: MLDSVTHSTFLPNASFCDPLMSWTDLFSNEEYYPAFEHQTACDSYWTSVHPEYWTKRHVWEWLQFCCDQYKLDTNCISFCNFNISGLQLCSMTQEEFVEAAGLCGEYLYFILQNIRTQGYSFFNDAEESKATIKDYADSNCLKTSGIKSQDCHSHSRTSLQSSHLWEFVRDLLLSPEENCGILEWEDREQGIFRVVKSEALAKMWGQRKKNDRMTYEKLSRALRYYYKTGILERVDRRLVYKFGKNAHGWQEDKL
# In short: as §1
# ETV3 = target: T7, ETV3 (Homo sapiens, UniProt P41162-2 1-143)
# T7 sequence: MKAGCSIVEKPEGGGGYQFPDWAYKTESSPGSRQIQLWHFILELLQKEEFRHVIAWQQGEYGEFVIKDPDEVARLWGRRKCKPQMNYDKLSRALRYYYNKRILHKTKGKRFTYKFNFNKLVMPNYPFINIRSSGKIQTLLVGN
# In short: as §1
# ETV6 = ETV6 (Homo sapiens, UniProt P41212 1-452)
# In short: as §1
# Sequence of ETV6 (P41212 whole entry): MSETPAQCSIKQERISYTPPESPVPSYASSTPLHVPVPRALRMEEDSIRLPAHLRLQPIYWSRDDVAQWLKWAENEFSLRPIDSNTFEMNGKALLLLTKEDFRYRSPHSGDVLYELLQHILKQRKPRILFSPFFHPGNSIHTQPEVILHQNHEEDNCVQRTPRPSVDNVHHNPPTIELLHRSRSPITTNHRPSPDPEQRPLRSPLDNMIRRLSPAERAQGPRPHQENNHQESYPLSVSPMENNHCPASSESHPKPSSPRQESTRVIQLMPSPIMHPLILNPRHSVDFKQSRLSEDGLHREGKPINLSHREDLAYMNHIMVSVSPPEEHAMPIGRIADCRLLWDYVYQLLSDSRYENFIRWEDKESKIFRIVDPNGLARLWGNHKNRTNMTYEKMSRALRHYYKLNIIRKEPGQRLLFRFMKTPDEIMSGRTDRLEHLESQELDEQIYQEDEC
sequence,measurement,setting,value
AGGTCT,binding signal,ERF,"1.26 fold enrichment (6-mer frequency, TF over GST control)"
same,binding signal,ETV3L,"1.14 fold enrichment (6-mer frequency, TF over GST control)"
same,binding signal,ETS2,"1.2 fold enrichment (6-mer frequency, TF over GST control)"
same,binding signal,SPDEF,"1.1 fold enrichment (6-mer frequency, TF over GST control)"
same,binding signal,ETV7,"1.2 fold enrichment (6-mer frequency, TF over GST control)"
same,binding signal,ELF5,"1.16 fold enrichment (6-mer frequency, TF over GST control)"
same,binding signal,ETV3,"1.11 fold enrichment (6-mer frequency, TF over GST control)"
same,binding signal,ETV6,"1.07 fold enrichment (6-mer frequency, TF over GST control)"
TACTTT,binding signal,ERF,"1.39 fold enrichment (6-mer frequency, TF over GST control)"
same,binding signal,ETV3L,"1.35 fold enrichment (6-mer frequency, TF over GST control)"
same,binding signal,ETS2,"1.32 fold enrichment (6-mer frequency, TF over GST control)"
same,binding signal,SPDEF,"1.35 fold enrichment (6-mer frequency, TF over GST control)"
same,binding signal,ETV7,"1.36 fold enrichment (6-mer frequency, TF over GST control)"
same,binding signal,ELF5,"1.34 fold enrichment (6-mer frequency, TF over GST control)"
same,binding signal,ETV3,"1.34 fold enrichment (6-mer frequency, TF over GST control)"
same,binding signal,ETV6,"1.37 fold enrichment (6-mer frequency, TF over GST control)"
ATCTGC,binding signal,ERF,"1.31 fold enrichment (6-mer frequency, TF over GST control)"
same,binding signal,ETV3L,"1.4 fold enrichment (6-mer frequency, TF over GST control)"
same,binding signal,ETS2,"1.37 fold enrichment (6-mer frequency, TF over GST control)"
same,binding signal,SPDEF,"1.36 fold enrichment (6-mer frequency, TF over GST control)"
same,binding signal,ETV7,"1.38 fold enrichment (6-mer frequency, TF over GST control)"
same,binding signal,ELF5,"1.31 fold enrichment (6-mer frequency, TF over GST control)"
same,binding signal,ETV3,"1.36 fold enrichment (6-mer frequency, TF over GST control)"
same,binding signal,ETV6,"1.29 fold enrichment (6-mer frequency, TF over GST control)"
TCGCCT,binding signal,ERF,"1.27 fold enrichment (6-mer frequency, TF over GST control)"
same,binding signal,ETV3L,"1.23 fold enrichment (6-mer frequency, TF over GST control)"
same,binding signal,ETS2,"1.24 fold enrichment (6-mer frequency, TF over GST control)"
same,binding signal,SPDEF,"1.13 fold enrichment (6-mer frequency, TF over GST control)"
same,binding signal,ETV7,"1.15 fold enrichment (6-mer frequency, TF over GST control)"
same,binding signal,ELF5,"1.33 fold enrichment (6-mer frequency, TF over GST control)"
same,binding signal,ETV3,"1.22 fold enrichment (6-mer frequency, TF over GST control)"
same,binding signal,ETV6,"1.32 fold enrichment (6-mer frequency, TF over GST control)"
TGATGG,binding signal,ERF,"1.27 fold enrichment (6-mer frequency, TF over GST control)"
same,binding signal,ETV3L,"1.16 fold enrichment (6-mer frequency, TF over GST control)"
same,binding signal,ETS2,"1.22 fold enrichment (6-mer frequency, TF over GST control)"
same,binding signal,SPDEF,"1.09 fold enrichment (6-mer frequency, TF over GST control)"
same,binding signal,ETV7,"1.24 fold enrichment (6-mer frequency, TF over GST control)"
same,binding signal,ELF5,"1.26 fold enrichment (6-mer frequency, TF over GST control)"
same,binding signal,ETV3,"1.2 fold enrichment (6-mer frequency, TF over GST control)"
same,binding signal,ETV6,"1.21 fold enrichment (6-mer frequency, TF over GST control)"
TCCTAG,binding signal,ERF,"1.26 fold enrichment (6-mer frequency, TF over GST control)"
same,binding signal,ETV3L,"1.08 fold enrichment (6-mer frequency, TF over GST control)"
same,binding signal,ETS2,"1.26 fold enrichment (6-mer frequency, TF over GST control)"
same,binding signal,SPDEF,"1.4 fold enrichment (6-mer frequency, TF over GST control)"
same,binding signal,ETV7,"1.25 fold enrichment (6-mer frequency, TF over GST control)"
same,binding signal,ELF5,"1.41 fold enrichment (6-mer frequency, TF over GST control)"
same,binding signal,ETV3,"1.32 fold enrichment (6-mer frequency, TF over GST control)"
same,binding signal,ETV6,"1.26 fold enrichment (6-mer frequency, TF over GST control)"
GCCCTT,binding signal,ERF,"1.11 fold enrichment (6-mer frequency, TF over GST control)"
same,binding signal,ETV3L,"1.16 fold enrichment (6-mer frequency, TF over GST control)"
same,binding signal,ETS2,"1.15 fold enrichment (6-mer frequency, TF over GST control)"
same,binding signal,SPDEF,"1.26 fold enrichment (6-mer frequency, TF over GST control)"
same,binding signal,ETV7,"1.07 fold enrichment (6-mer frequency, TF over GST control)"
same,binding signal,ELF5,"1.09 fold enrichment (6-mer frequency, TF over GST control)"
same,binding signal,ETV3,"1.14 fold enrichment (6-mer frequency, TF over GST control)"
same,binding signal,ETV6,"1.27 fold enrichment (6-mer frequency, TF over GST control)"
